Assay results from PubChem BioAssay (Tox21).
Inconclusive results are not listed. Values without a mark were called inactive. Activity calls are given as the source filed them. Calls come from the whole dose curve; as a rule, active = well fitted cell-killing curve with a large enough effect in the repeat runs (not every such curve was filed as active); inconclusive = weak or mixed curves, or effect the other way; inactive = no such curve, though single readings can be large or run the other way.

Test: qHTS assay to identify small molecule antagonists of the farnesoid-X-receptor (FXR) signaling pathway - cell viability counter screen (AID 743221); note: nearly all actives have a fitted effect of over 50% in size
Conditions: FXR-bla HEK293T viability, CellTiter-Glo luminescence, 16 h; series mostly up to 62.6 µM; activity change, negative = cytotoxicity: at the top concentration
Text: National Center for Advancing Translational Sciences [NCATS]
NIH Chemical Genomics Center [NCGC]
U.S. Environmental Protection Agency [EPA]
National Institutes of Environmental Health Sciences [NIEHS]
National Toxicology Program [NTP]
U.S. Food and Drug Administration [FDA]
The farnesoid-X-receptor (FXR), a nuclear hormone receptor, is highly expressed in liver, intestine, kidney and adrenal cortex. Natural ligands of FXR are the bile acids (Cholic acid, Chenodeoxy cholic acid etc). FXR is an important regulator of diverse metabolic pathways, including the bile acid homeostasis, lipid and glucose metabolisms. FXR regulates the expression of target genes by binding either as a monomer or as a heterodimer with the retinoid X receptor (RXR). Numerous studies have reported that FXR exerts protective function during cholestasis, diabetes, liver regeneration, and cancer. To identify compounds that inhibit FXR signaling, GeneBLAzer FXR-UAS-bla HEK 293T cell line (Invitrogen, Carlsbad, CA) containing a beta-lactamase reporter gene under the control of a UAS response element was used to screen the Tox21 10K compound library. The cytotoxicity of the Tox21 compound library against the FXR-bla cell line was tested in parallel by measuring the cell viability using CellTiter-Glo assay in the same wells.
Tox21 Assay Protocol Summary:
FXR-bla cells were dispensed at 5000 cells/5uL/well in 1536-well black wall/clear bottom plates using a Multidrop Combi (Thermo Fisher Scientific, Waltham, MA) dispenser. After the assay plates were incubated at 37 C and 5% CO2 for 5 h, 23 nL of compounds dissolved in DMSO, positive controls or DMSO only was transferred to the assay plate by a Pintool station (Kalypsys, San Diego, CA), followed by addition of 1 uL Chenodeoxycholic acid (50 uM, final concentration in the wells). The assay plates were incubated at 37C for 16 h. After 1 uL of LiveBLAzerTM B/G FRET substrate was added using a Bioraptr Flying Reagent Dispenser (FRD) workstation (Beckman Coulter, Indianapolis, IN), the plates were incubated at room temperature for 2 h, and fluorescence intensity was measured by an Envision plate reader (PerkinElmer, Shelton, CT). For cell viability readout that measures cytotoxicity, 4uL/well of CellTiter-Glo reagent was added into the assay plates using a Bioraptr FRD. After 30 min incubation at room temperature, the luminescence intensity in the plates was measured using a ViewLux plate reader (PerkinElmer).
% is set by controls: 0 for no effect and ±100 for the full control effect.

Compared with CC(=O)OCC(=O)[C@@]1(O)CCC2C3CCC4=CC(=O)CC[C@]4(C)C3[C@@H](O)C[C@@]21C (stereo not given in full), CCN1CCC[C@H]1CNC(=O)c1cc(S(N)(=O)=O)ccc1OC is higher in “activity change, negative = cytotoxicity” value: -11.2% for the first, 3.84% for the second.

First: CCN(Cc1ccncc1)C(=O)C(CO)c1ccccc1 (stereo not given)
Second: CC(C)(O)C(=O)c1ccccc1
The “activity change, negative = cytotoxicity” value of the first is lower: 2.73% for the first, 11% for the second.

First: N[C@H]1CN(c2c(F)cc3c(=O)c(C(=O)O)cn(C4C[C@H]4F)c3c2Cl)CC12CC2 (stereo not given in full)
Second: NS(=O)(=O)c1cc(C(=O)NN2C[C@H]3[C@H]4CCC(C4)[C@H]3C2)ccc1Cl
The “activity change, negative = cytotoxicity” value of the first is lower: -0.0272% for the first, 0.709% for the second.

Compared with COc1nc(N)nc2c1ncn2[C@@H]1O[C@H](CO)[C@@H](O)[C@@H]1O, Nc1nc2c(ncn2COC(CO)CO)c(=O)[nH]1 is lower in “activity change, negative = cytotoxicity” value: 10.5% for the first, 1.85% for the second.

Compared with COCCCOCCCOC, COC(=O)CCSCCC(=O)OC is higher in “activity change, negative = cytotoxicity” value: 3.18% for the first, 6.13% for the second.

Going from CCSC(=O)N(CC(C)C)CC(C)C to CC(C)=CCCC(C)CC(=O)O (stereo not given), the “activity change, negative = cytotoxicity” value falls from 10.6% to -19.9%.

First: NC(CSCC(=O)O)C(=O)O (stereo not given)
Second: COc1ccc2c(c1)c(CC(=O)OCC(=O)O)c(C)n2C(=O)c1ccc(Cl)cc1
The “activity change, negative = cytotoxicity” value of the first is higher: 5.26% for the first, 2.17% for the second.

First: C/C=C(\C)C#N
Second: CC1(C)CO[C@@H](CC(=O)O)CN1
The “activity change, negative = cytotoxicity” value of the first is lower: -2.43% for the first, 0.339% for the second.

First: C=CCS(=O)(=O)O
Second: C=CCCCCCCCCC=O
The “activity change, negative = cytotoxicity” value of the first is lower: -0.656% for the first, 0.586% for the second.

First: COC(=O)c1cc(C(=O)OC)cc(S(=O)(=O)O)c1
Second: COC(=O)c1ccc(C)cc1C1=NC(C)(C(C)C)C(=O)N1 (stereo not given)
The “activity change, negative = cytotoxicity” value of the first is higher: 0.271% for the first, -0.815% for the second.

Compared with Nc1c[n+](N2CCOCC2)no1, CN1N=C(C(N)=O)CCC1=O is higher in “activity change, negative = cytotoxicity” value: -9.02% for the first, 4.08% for the second.

Going from NC(=O)c1cn(Cc2c(F)cccc2F)nn1 to CC(C)(C)c1nnc(NS(=O)(=O)c2ccccc2)s1, the “activity change, negative = cytotoxicity” value falls from 12.6% to 6.37%.

Going from OC(CCN1CCCCC1)(c1ccccc1)C1CC2C=CC1C2 (stereo not given) to O=C(O)c1ccccc1OP(=O)(O)O, the “activity change, negative = cytotoxicity” value falls from 14.9% to 1.51%.

First: Cc1cc2c(cc1S(N)(=O)=O)S(=O)(=O)CCC2
Second: CC(=O)Nc1ccc(S(N)(=O)=O)cc1
The “activity change, negative = cytotoxicity” value of the first is higher: 8.45% for the first, 5.93% for the second.

Compared with CC(=O)N(CC(O)CO)c1c(I)c(C(=O)NCCO)c(I)c(C(=O)NCC(O)CO)c1I (stereo not given), CCN1CCC[C@H]1CNC(=O)c1c(O)c(Cl)cc(Cl)c1OC is higher in “activity change, negative = cytotoxicity” value: -8.18% for the first, 5.15% for the second.

Going from Cc1nc2c([nH]1)c(=O)n(C)c(=O)n2Cc1ccco1 to C=COCC1CCC(CO)CC1 (stereo not given), the “activity change, negative = cytotoxicity” value rises from 1.36% to 2.23%.

Going from OCCOc1ccc(OCCO)cc1 to CC(C)NCC(O)c1ccc(NS(C)(=O)=O)cc1 (stereo not given), the “activity change, negative = cytotoxicity” value rises from -0.334% [at 81.1 µM] to 3.3% [at 81.1 µM].

First: Cn1c(N)c(N=O)c(=O)n(C)c1=O
Second: CCOC(=O)CC(C)=O
The “activity change, negative = cytotoxicity” value of the first is higher: 5.32% [at 81.1 µM] for the first, 1.5% [at 81.1 µM] for the second.

For CC(C)(O)C#CC(C)(C)O, the “activity change, negative = cytotoxicity” value was 2.86% [at 81.1 µM].

With COC(=O)C1=C(C)NC(C)=C(C(=O)OC)C1c1ccccc1[N+](=O)[O-] the Potency was “inactive”.
For OC[C@]1(O)OC[C@@H](O)[C@H](O)[C@@H]1O, the Potency was “inactive”.

Work on O=C(O)CN(CCOCCOCCN(CC(=O)O)CC(=O)O)CC(=O)O yielded an activity change, negative = cytotoxicity of -3.69% [at 0.55 µM].
